A short description of experiment [1]: NCI Yeast Anticancer Drug Screen. Data for the rad50 strain (AID 155).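 Further: 0% = growth of vehicle-only cultures of the same strain.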 The following applies: S. cerevisiae rad50 strain growth inhibition, hits give high values. The method in brief:
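DNA repair mutant yeast, compound exposure, growth read-out; inhibition is taken relative to vehicle.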

The nature of experiment [2]: NCI Yeast Anticancer Drug Screen. Data for the mec2-1 strain (AID 157). The following applies: S. cerevisiae mec2-1 strain, hits give high values. In short, it runs like this:
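Strain: mec2-1 (DNA repair/cell cycle alteration). Compound exposure, then growth measured; inhibition expressed relative to vehicle.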

Experiment [3] is described as follows: NCI Yeast Anticancer Drug Screen. Data for the sgs1 mgt1 strain (AID 161).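 Further: 0% = growth of cultures given vehicle only.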 The following applies: S. cerevisiae sgs1 mgt1 strain, hits give high values. In short, it runs like this:
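Test agents were incubated with a DNA-repair-mutant yeast strain. Growth was then read and compared against vehicle-treated controls.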

The nature of experiment [4]: NCI Yeast Anticancer Drug Screen. Data for the cln2 rad14 strain (AID 165).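 Further: 0% = growth equal to vehicle treated cultures.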 The following applies: S. cerevisiae cln2 rad14 strain, hits give high values. The method in brief:
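Compounds are applied to the cln2 rad14 yeast strain, and growth is then compared with that of vehicle-treated cultures to give inhibition.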

A short description of experiment [5]: NCI Yeast Anticancer Drug Screen. Data for the bub3 strain (AID 167). The following applies: S. cerevisiae bub3 mutant strain, hits give high values. In short, it runs like this:
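In this screen, a yeast mutant lacking normal mitotic checkpoint function is challenged with compound. Relative growth versus vehicle gives the inhibition value.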

Experiment [6] can be described thus: NCI Yeast Anticancer Drug Screen. Data for the mlh1 rad18 strain (AID 175). The following applies: S. cerevisiae mlh1 rad18 strain growth inhibition, hits give high values. The method in brief: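 Read-out is yeast growth inhibition, calculated against vehicle-only controls. The compound was applied to a strain engineered with DNA damage repair alterations.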
Where [7] appears, read: at 5.0 µM (retest, dose inferred, filed as 0.5).
Where [8] appears, read: at 50.0 µM (retest, dose inferred, filed as 5.0).

This is an account of results in PubChem BioAssay (NCI).

Molecules are shown by their SMILES. Compounds without any hit were thinned out: in the full panel of roughly 79,000, 15% have a hit. A number with no mark means an inactive call. The source made the active and inactive calls. No stated cut-off is given here; in the data, active means growth inhibition above about 70%; inactive means the rest.

Regarding `O=C1C=C(Cl)C(=O)c2ccccc21`, the growth inhibition in experiment [1] (setting [7]) is 90% (active); in experiment [1] (setting [8]) it was 99% (active); in experiment [1] (at 50.0 µM), 99% (active); in experiment [2] (setting [7]), 35%; in experiment [2] (setting [8]), 100% (active); in experiment [2] (at 50.0 µM), 99% (active). Besides, the growth inhibition is 30% in experiment [3] (setting [7]); 99% (active) in experiment [3] (setting [8]); 99.3% (active) in experiment [3] (at 50.0 µM); 31% in experiment [4] (setting [7]); 98% (active) in experiment [4] (setting [8]); 99.1% (active) in experiment [4] (at 50.0 µM). In addition, the growth inhibition in experiment [5] (setting [7]) is 47%; in experiment [5] (setting [8]), 99% (active); in experiment [5] (at 50.0 µM), 98.8% (active); in experiment [6] (setting [7]) it was 53%; in experiment [6] (setting [8]), 99% (active); in experiment [6] (at 50.0 µM) it was 99% (active).
As for `O=C(Nc1ccc(Cl)c(Cl)c1)OCc1ccco1`, the growth inhibition in experiment [1] (setting [7]) was 51%; in experiment [1] (setting [8]) it was 68%; in experiment [1] (at 50.0 µM) it was 91.4% (active); in experiment [2] (setting [7]), 38%; in experiment [2] (setting [8]), 66%; in experiment [2] (at 50.0 µM), 93% (active). The growth inhibition is 47% in experiment [3] (setting [7]); 99% (active) in experiment [3] (setting [8]); 92.9% (active) in experiment [3] (at 50.0 µM); 35% in experiment [4] (setting [7]); 90% (active) in experiment [4] (setting [8]); 91.7% (active) in experiment [4] (at 50.0 µM). In addition, the growth inhibition was 41% in experiment [5] (setting [7]); 81% (active) in experiment [5] (setting [8]); 93.1% (active) in experiment [5] (at 50.0 µM); 48% in experiment [6] (setting [7]); 76% (active) in experiment [6] (setting [8]); 92% (active) in experiment [6] (at 50.0 µM).
Turning to `OCCOSCCO`, the growth inhibition is 5% in experiment [1] (setting [7]); -4% in experiment [1] (setting [8]); -0.05% in experiment [1] (at 50.0 µM); 2% in experiment [2] (setting [7]); -4% in experiment [2] (setting [8]); -14.1% in experiment [2] (at 50.0 µM). The growth inhibition in experiment [3] (setting [7]) is -8%; in experiment [3] (setting [8]), -2%; in experiment [3] (at 50.0 µM) it was 10.2%; in experiment [4] (setting [7]) it was 6%; in experiment [4] (setting [8]), 2%; in experiment [4] (at 50.0 µM), 15.8%. Also, the growth inhibition in experiment [5] (setting [7]) was 2%; in experiment [5] (setting [8]), 6%; in experiment [5] (at 50.0 µM), -6.5%; in experiment [6] (setting [7]) it was 4%; in experiment [6] (setting [8]), -4%; in experiment [6] (at 50.0 µM) it was -14.1%.
With `O=C(Cc1ccccc1)C(F)(F)F`, the growth inhibition is 10% in experiment [1] (setting [7]); 70% (active) in experiment [1] (setting [8]); -8.45% in experiment [1] (at 50.0 µM); 3% in experiment [2] (setting [7]); 15% in experiment [2] (setting [8]); 1.95% in experiment [2] (at 50.0 µM). For the same molecule, the growth inhibition in experiment [3] (setting [7]) is 4%; in experiment [3] (setting [8]) it was 20%; in experiment [3] (at 50.0 µM) it was 42.2%; in experiment [4] (setting [7]) it was 4%; in experiment [4] (setting [8]), 2%; in experiment [4] (at 50.0 µM), -15.6%. The growth inhibition was 2% in experiment [5] (setting [7]); 19% in experiment [5] (setting [8]); -7.95% in experiment [5] (at 50.0 µM); 0% in experiment [6] (setting [7]); 18% in experiment [6] (setting [8]); 58.8% in experiment [6] (at 50.0 µM).
As for `CCOc1cc(F)c([N+](=O)[O-])cc1[N+](=O)[O-]`, the growth inhibition in experiment [1] (setting [7]) is 92% (active); in experiment [1] (setting [8]) it was 99% (active); in experiment [1] (at 50.0 µM) it was 98.7% (active); in experiment [2] (setting [7]) it was 94% (active); in experiment [2] (setting [8]), 100% (active); in experiment [2] (at 50.0 µM) it was 54.4%. The growth inhibition is 96% (active) in experiment [3] (setting [7]); 99% (active) in experiment [3] (setting [8]); 51.5% in experiment [3] (at 50.0 µM); 97% (active) in experiment [4] (setting [7]); 100% (active) in experiment [4] (setting [8]); 98.4% (active) in experiment [4] (at 50.0 µM). Further, the growth inhibition in experiment [5] (setting [7]) is 91% (active); in experiment [5] (setting [8]) it was 99% (active); in experiment [5] (at 50.0 µM) it was 99% (active); in experiment [6] (setting [7]), 92% (active); in experiment [6] (setting [8]), 100% (active); in experiment [6] (at 50.0 µM), 98.5% (active).
On to `Nc1nc(-c2ccccc2)nc(N)c1N=O`, for which the growth inhibition is 50% in experiment [1] (setting [7]); 99% (active) in experiment [1] (setting [8]); 87.4% (active) in experiment [1] (at 50.0 µM); 63% in experiment [2] (setting [7]); 98% (active) in experiment [2] (setting [8]); 89.5% (active) in experiment [2] (at 50.0 µM). The growth inhibition in experiment [3] (setting [7]) was 50%; in experiment [3] (setting [8]), 99% (active); in experiment [3] (at 50.0 µM) it was 91.5% (active); in experiment [4] (setting [7]) it was 52%; in experiment [4] (setting [8]) it was 100% (active); in experiment [4] (at 50.0 µM), 77% (active). In addition, the growth inhibition in experiment [5] (setting [7]) was 82% (active); in experiment [5] (setting [8]), 97% (active); in experiment [5] (at 50.0 µM) it was 89.2% (active); in experiment [6] (setting [7]), 49%; in experiment [6] (setting [8]), 67%; in experiment [6] (at 50.0 µM), 88.5% (active).
As to `CCCCCCCCCCCC[n+]1ccc(CCCCCCCCC)cc1`, the growth inhibition was 99% (active) in experiment [1] (setting [7]); 99% (active) in experiment [1] (setting [8]); 99% (active) in experiment [1] (at 50.0 µM); 100% (active) in experiment [2] (setting [7]); 99% (active) in experiment [2] (setting [8]); 99.3% (active) in experiment [2] (at 50.0 µM). Also, the growth inhibition is 100% (active) in experiment [3] (setting [7]); 99% (active) in experiment [3] (setting [8]); 99.5% (active) in experiment [3] (at 50.0 µM); 98% (active) in experiment [4] (setting [7]); 99% (active) in experiment [4] (setting [8]); 98.5% (active) in experiment [4] (at 50.0 µM). Further, the growth inhibition was 100% (active) in experiment [5] (setting [7]); 99% (active) in experiment [5] (setting [8]); 98.8% (active) in experiment [5] (at 50.0 µM); 99% (active) in experiment [6] (setting [7]); 99% (active) in experiment [6] (setting [8]); 97.6% (active) in experiment [6] (at 50.0 µM).
For the molecule `Cc1cc(C(=C2C=CC(=Nc3ccccc3)C=C2)c2ccc(Nc3ccccc3)cc2)ccc1N`, the growth inhibition in experiment [1] (setting [7]) is 6%; in experiment [1] (setting [8]), 60%; in experiment [1] (at 50.0 µM) it was 43.8%; in experiment [2] (setting [7]) it was 7%; in experiment [2] (setting [8]), 82% (active); in experiment [2] (at 50.0 µM), 88.4% (active). In addition, the growth inhibition in experiment [3] (setting [7]) was -5%; in experiment [3] (setting [8]), 79% (active); in experiment [3] (at 50.0 µM) it was 65.3%; in experiment [4] (setting [7]), -8%; in experiment [4] (setting [8]), 69%; in experiment [4] (at 50.0 µM), 25.5%. Also, the growth inhibition is 30% in experiment [5] (setting [7]); 75% (active) in experiment [5] (setting [8]); 83.3% (active) in experiment [5] (at 50.0 µM); 13% in experiment [6] (setting [7]); 71% (active) in experiment [6] (setting [8]); -23.6% in experiment [6] (at 50.0 µM).
With `CN(C)c1ccc(C(=C2C=CC(=[N+](C)C)C=C2)c2ccc(N(C)C)cc2)cc1`, the growth inhibition in experiment [1] (setting [7]) is 99% (active); in experiment [1] (setting [8]) it was 90% (active); in experiment [1] (at 50.0 µM) it was 94.9% (active); in experiment [2] (setting [7]), 99% (active); in experiment [2] (setting [8]) it was 95% (active); in experiment [2] (at 50.0 µM) it was 95% (active). The growth inhibition is 99% (active) in experiment [3] (setting [7]); 95% (active) in experiment [3] (setting [8]); 94.8% (active) in experiment [3] (at 50.0 µM); 99% (active) in experiment [4] (setting [7]); 93% (active) in experiment [4] (setting [8]); 87.2% (active) in experiment [4] (at 50.0 µM). Further, the growth inhibition is 99% (active) in experiment [5] (setting [7]); 91% (active) in experiment [5] (setting [8]); 94.8% (active) in experiment [5] (at 50.0 µM); 99% (active) in experiment [6] (setting [7]); 90% (active) in experiment [6] (setting [8]); 91.2% (active) in experiment [6] (at 50.0 µM).
`Cc1c2c(c(C)c3c[n+](C)ccc13)Oc1ccccc1O2`: the growth inhibition in experiment [1] (setting [7]) was 18%; in experiment [1] (setting [8]), 24%; in experiment [1] (at 50.0 µM) it was 25.4%; in experiment [2] (setting [7]) it was 12%; in experiment [2] (setting [8]), 19%; in experiment [2] (at 50.0 µM) it was 61.6%. The growth inhibition is 11% in experiment [3] (setting [7]); 21% in experiment [3] (setting [8]); 80.5% (active) in experiment [3] (at 50.0 µM); 17% in experiment [4] (setting [7]); 20% in experiment [4] (setting [8]); 62.1% in experiment [4] (at 50.0 µM). Further, the growth inhibition in experiment [5] (setting [7]) was 28%; in experiment [5] (setting [8]) it was 31%; in experiment [5] (at 50.0 µM), 85.6% (active); in experiment [6] (setting [7]) it was 24%; in experiment [6] (setting [8]), 15%; in experiment [6] (at 50.0 µM) it was -20.6%.
